# Measurements published in PubChem BioAssay (NCATS).
# Values joined by “and” are separate entries in the source; they are usually repeats but may differ in a detail not shown here. Identical values can stand only once. Records with an inconclusive call do not appear. Active and inactive are the calls of the source. Unless noted, the call rests on the fitted dose curve; in most records, active means well fitted curve in the direction sought with a large enough effect; inconclusive means small, poorly fitted or top-dose-only effect, or another doubt; inactive means no such curve, though single readings can be large; an effect the other way counts as inactive or inconclusive.
# Legend:
# [1] = Primary qHTS for inhibitors of nuclear receptor binding SET domain protein 2 (NSD2) in an isogenic RCH-ACV NSD2 p.E1099K mutant (9B) (AID 1645876); details: RCH-ACV NSD2 E1099K (9B) viability, CellTiter-Glo, 72 h; series mostly up to 44.9 µM; further: nearly all actives have a fitted effect of over 70% in size; further: potency means the concentration at half of the fitted maximal effect
# [2] = Primary qHTS for inhibitors of nuclear receptor binding SET domain protein 2 (NSD2) in an RCH-ACV wild type WT cells (2C) (AID 1645877); details: RCH-ACV (leukaemia line) NSD2 WT (2C) viability, CellTiter-Glo, 72 h; series mostly up to 44.9 µM; further: nearly all actives have a fitted effect of over 70% in size; further: potency means the concentration at half of the fitted maximal effect
# [3] = Viability counterscreen for antagonist of constitutive androstane receptor (CAR) against the NCATS DSHEA and TCM libraries (AID 1794837); details: CAR reporter cell line viability counterscreen, qHTS; series mostly up to 40 µM;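 further: compound exposure lasted 24 h before viability reading; 0% is about no effect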
# Method in brief: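 HepG2-CYP2B6-hCAR cells, 2,500/well, were exposed 24 hr at 37C to substances together with 48 uM CITCO (final). Viability was read as CellTiter-Fluor fluorescence (Ex/Em 405/540 nm) after 1 hr.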
# [4] = molecular target: Catechol O-methyltransferase (Homo sapiens) (UniProt P21964); assay: Confirmatory Screen for Target Class Profiling of Small Molecule Inhibitors of Methyltransferases (AID 1745852; calls by dose curve; on activity change, negative = inhibition: on the % scale 0 is the no-effect control and ±100 the full control effect); details: MTase-Glo luminescence, SAH detection, recombinant enzyme; measured here: COMT max response; stronger effect = lower value
# Chain of Catechol O-methyltransferase (Homo sapiens) (P21964 whole entry, looked up): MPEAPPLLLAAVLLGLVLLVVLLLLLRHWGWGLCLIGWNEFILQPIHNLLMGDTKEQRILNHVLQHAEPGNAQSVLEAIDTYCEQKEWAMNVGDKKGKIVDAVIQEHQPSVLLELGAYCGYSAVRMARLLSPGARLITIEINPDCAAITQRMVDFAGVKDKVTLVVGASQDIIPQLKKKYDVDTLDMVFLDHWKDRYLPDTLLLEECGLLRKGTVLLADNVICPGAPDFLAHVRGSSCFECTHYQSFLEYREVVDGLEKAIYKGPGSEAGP
# [5] = molecular target: Guanidinoacetate N-methyltransferase (Homo sapiens) (UniProt Q14353); assay: as above; details: MTase-Glo luminescence, SAH detection, recombinant enzyme; activity change, negative = inhibition: at 57.3 µM (top of the series); series mostly up to 57.3 µM
# [6] = molecular target: Nicotinamide N-methyltransferase (Homo sapiens) (UniProt P40261); assay: as above; details: MTase-Glo luminescence, SAH detection, recombinant enzyme; measured here: NNMT max response; stronger effect = lower value
# Chain of Nicotinamide N-methyltransferase (Homo sapiens) (P40261 whole entry, looked up): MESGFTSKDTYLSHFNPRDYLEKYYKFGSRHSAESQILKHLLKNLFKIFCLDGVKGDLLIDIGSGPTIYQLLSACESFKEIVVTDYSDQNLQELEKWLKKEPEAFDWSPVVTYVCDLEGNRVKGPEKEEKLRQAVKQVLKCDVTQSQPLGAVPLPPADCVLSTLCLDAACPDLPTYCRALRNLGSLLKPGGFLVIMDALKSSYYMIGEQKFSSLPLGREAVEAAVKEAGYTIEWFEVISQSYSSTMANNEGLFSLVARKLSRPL
# [7] = molecular target: Phenylethanolamine N-methyltransferase (Homo sapiens) (UniProt P11086); assay: as above; details: MTase-Glo luminescence, SAH detection, recombinant enzyme; measured here: PNMT max response; stronger effect = lower value
# Chain of Phenylethanolamine N-methyltransferase (Homo sapiens) (P11086 whole entry, looked up): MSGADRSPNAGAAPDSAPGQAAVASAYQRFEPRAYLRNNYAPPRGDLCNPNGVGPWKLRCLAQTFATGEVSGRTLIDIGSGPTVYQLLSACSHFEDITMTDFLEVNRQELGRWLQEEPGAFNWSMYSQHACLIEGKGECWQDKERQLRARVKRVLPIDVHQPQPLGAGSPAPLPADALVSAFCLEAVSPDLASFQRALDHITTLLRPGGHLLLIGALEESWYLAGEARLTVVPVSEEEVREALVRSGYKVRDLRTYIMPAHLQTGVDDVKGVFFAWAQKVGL
# [8] = NCATS anti-infectives library activity on the primary C. elegans qHTS viability assay (AID 1745855; calls by dose curve; further: potency means the concentration at half of the fitted maximal effect); details: C. elegans worm area imaging, day 7; series mostly up to 41.8 µM
# Method in brief: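 Titration-based screen in worms: eggs hatched overnight in M9, L1 larvae fed TOP10 capsules in S medium with compound, incubated 21 °C for 7 days; fluorescent objects gated by size and intensity at days 0, 3 and 7.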
# [9] = Viability counterscreen for agonist of constitutive androstane receptor (CAR) against the NCATS DSHEA and TCM libraries (AID 1794838); details: HepG2 cell viability counterscreen, CAR agonist assay, co-treated with 0.75 µM CAR antagonist; series mostly up to 40 µM;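 further: HepG2 cells with CYP2B6 reporter and hCAR plus 0.75 µM PK11195 antagonist; 0% is about no effect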
# Method in brief: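 HepG2-CYP2B6-hCAR cells (2,500/well) treated 24 h at 37C with compounds plus 0.75 uM PK11195; viability read by CellTiter-Fluor fluorescence, Ex/Em 405/540 nm.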
structure (smiles),measurement,setting,value
FC(F)c1nc2ccccc2n1-c1nc(N2CCOCC2)nc(N2CCOCC2)n1,Potency,[1],57.8 nM (active) and 41.7 nM (active)
same,Potency,[2],72.8 nM (active) and 105 nM (active)
C=C(C)[C@@H]1CC[C@]2(C(=O)O)CC[C@]3(C)[C@H](CC[C@@H]4[C@@]5(C)CC[C@H](O)C(C)(C)[C@@H]5CC[C@]43C)[C@@H]12,Potency,[1],inactive
same,Potency,[2],inactive
same,outcome,[3],inactive
CC(Cc1ccc(O)c(O)c1)(NN)C(=O)O (stereo unspecified),Potency,[2],29.5 µM (active)
Cc1cnc(Nc2ccc(CN3CCOCC3)cc2)nc1Nc1cccc(S(=O)(=O)NC(C)(C)C)c1,Potency,[1],1.18 µM (active) and 578 nM (active)
same,Potency,[2],1.05 µM (active) and 515 nM (active)
same,activity,[4],-0.0774%
same,"activity change, negative = inhibition",[5],0.454%
same,activity,[6],-43.5%
same,activity,[7],-4.34%
C[C@H](NC(=O)[C@@H](O)c1cc(F)cc(F)c1)C(=O)N[C@@H]1C(=O)N(C)c2ccccc2-c2ccccc21,Potency,[1],inactive
same,Potency,[2],inactive
same,Potency,[8],0.365 µM (active)
Cc1cnc(Nc2ccc(N3CCN(C)CC3)cc2)nc1Nc1cccc(S(=O)(=O)NC(C)(C)C)c1,Potency,[1],1.66 µM (active)
same,Potency,[2],1.86 µM (active)
same,activity,[4],8.73%
same,"activity change, negative = inhibition",[5],-1.34%
same,activity,[6],-15.4%
same,activity,[7],0.463%
N#Cc1c(C2CCNCC2)cc(-c2c(O)cccc2OCC2CC2)nc1N,Potency,[1],11.8 µM (active)
same,Potency,[2],9.34 µM (active)
same,activity,[4],-9.7%
same,"activity change, negative = inhibition",[5],0.393%
same,activity,[6],-55.9%
same,activity,[7],-6.86%
c1cc(CN2CCCNCCNCCCNCC2)ccc1CN1CCCNCCNCCCNCC1,Potency,[2],inactive
COc1ccc(C(C)=O)c(O)c1,outcome,[3],inactive
same,outcome,[9],inactive
c1ccc2c(Oc3nc(Nc4ccc(N5CCOCC5)cc4)c4ncn(C5CCCCC5)c4n3)cccc2c1,Potency,[1],inactive
same,Potency,[2],inactive
same,activity,[4],0.484%
same,"activity change, negative = inhibition",[5],-1.84%
same,activity,[6],-22.9%
same,activity,[7],-3.02%
